Test results as given in PubChem BioAssay.
The source made the active and inactive calls.

Experiments:
[1] = system: PRMT1 (protein arginine N-methyltransferase 1); assay: PRMT1 binders on small-molecule microarrays, primary screen, biochemical, small-molecule microarray, 635 nm fluorescence (AID 1088); conditions: small-molecule microarray binding, higher = more signal;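 note: binding of Prmt1 protein to compounds spotted on small-molecule microarray slides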
[2] = yeast growth modulation, basal conditions, primary screen, YJM789 clinical isolate, OD600, 24 h (AID 1089);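 note: growth of clinical yeast isolate S. cerevisiae YJM 789 seeded 1000 cells per well; test concentration not given here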; conditions: S. cerevisiae YJM789 growth, higher = more signal, called active from +8 up or from −8 down
[3] = fission yeast growth modulation, primary screen, strain 972, OD600, 24 h, no modulator (AID 1090);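 note: basal condition with compound alone and no growth modifier present; test concentration not given here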; conditions: S. pombe 972 growth, higher = more signal, called active from +8 up or from −8 down
[4] = S. cerevisiae growth modulation with rapamycin, primary screen, strain BY4716, OD600, 96 h (AID 1091); conditions: higher = more signal, called active from +8 up or from −8 down; note: test concentration not given here
[5] = target: Torsin-1A-interacting protein 2 (Homo sapiens) (UniProt Q8NFQ8); assay: LULL1 binders on small-molecule microarray, primary screen, cell lysate, human LULL1 lysate, 635/667 nm fluorescence (AID 1092); conditions: hLULL1 lysate binding, 635 nm fluorescence, higher = more signal;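 note: probe is lysate of COS7 cells overexpressing human LULL1; score merges per-feature 667 nm fluorescence with signal-to-noise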
[6] = E. coli growth modulation, two-sided OD650, primary screen, E. coli filamentation project, strain DRC41, 24 h (AID 1093); conditions: OD650, 24 h, higher = more signal, called active from +8 up or from −8 down;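 note: MC1000 strain lacking acrAB efflux and sulA so SOS filamentation is blocked; test concentration not given here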
[7] = small-molecule microarray binders of probe aLefty2, primary screen, biochemical, biotinylated probe, 635/667 nm fluorescence (AID 1094); conditions: higher = more signal;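 note: score merges spot fluorescence near 667 nm with spot signal-to-noise ratio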
[8] = system: Noggin (protein binding on small-molecule microarray); assay: Noggin binders on small-molecule microarray, primary screen, biochemical, 635/667 nm fluorescence (AID 1095); conditions: 635 nm fluorescence, higher = more signal;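 note: score merges 667 nm feature fluorescence with signal to noise over triplicate slides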
[9] = target: Neurogenic locus notch homolog protein 3 (Homo sapiens) (UniProt Q9UM47); assay: NOTCH3 binders on small-molecule microarray, primary screen, biochemical, 635/667 nm fluorescence (AID 1096); conditions: NOTCH3 binding, 635 nm fluorescence, higher = more signal
[10] = small-molecule microarray binders of probe aEGFR, primary screen, biochemical, biotinylated probe, 635/667 nm fluorescence (AID 1097); conditions: higher = more signal;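 note: probe is a biotinylated anti-EGFR antibody binding compounds printed on slides; score combines fluorescence near 667 nm and signal to noise of each spot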
[11] = system: Plasmodium falciparum Sir2 (PF13_0152, Sir2A); assay: pfSir2 binders on small-molecule microarrays, primary screen, biochemical, small-molecule microarray, 635 nm fluorescence (AID 1098); conditions: small-molecule microarray binding, fluorescence 635 nm; higher = more signal;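 note: score merges spot fluorescence intensity with its signal-to-noise ratio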
[12] = small-molecule microarray binders of probe aDKK1, primary screen, biochemical, biotinylated probe, 635/667 nm fluorescence (AID 1099); conditions: higher = more signal;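 note: score merges 667nm spot fluorescence with signal to noise across triplicate slides; reference of the scale not given here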
[13] = small-molecule microarray binders of probe aCHRDL2, primary screen, biochemical, biotinylated probe, 635/667 nm fluorescence (AID 1100); conditions: higher = more signal
[14] = splicing luciferase reporter signal modulators, primary screen, spliceosome inhibition project, cell-based, HEK293, splice +/- reporter (AID 1101); conditions: luminescence, 24 h, higher = more signal, called active from +8 up or from −8 down;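 note: HEK293 cells carrying a splicing-competent luciferase reporter gene; test concentration not given here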
[15] = target: Fibroblast growth factor 10 (Homo sapiens) (UniProt O15520); assay: FGF10 binders on small-molecule microarrays, primary screen, biochemical, small-molecule microarray, 635 nm fluorescence (AID 1102); conditions: FGF10 binding, fluorescence 635 nm, higher = more signal
[16] = system: glycogen synthase kinase-3 (GSK3A per assay name; protocol says GSK3B); assay: GSK3 binders on small-molecule microarrays, primary screen, biochemical, small-molecule microarray, 635 nm fluorescence, GSK3A (AID 1103); conditions: small-molecule microarray binding, fluorescence 635 nm; higher = more signal; note: the record names both GSK3A and GSK3B
[17] = target: Epidermal growth factor receptor (Homo sapiens) (UniProt P00533); assay: EGFR binders on small-molecule microarrays, primary screen, biochemical, small-molecule microarray, 635 nm fluorescence (AID 1104); conditions: EGFR binding, higher = more signal;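 note: score merges 667 nm emission intensity with spot signal to noise over triplicate slides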
[18] = target: Follistatin-related protein 3 (Homo sapiens) (UniProt O95633); assay: FSTL3 binders on small-molecule microarrays, primary screen, biochemical, small-molecule microarray, 635 nm fluorescence (AID 1105); conditions: FSTL3 binding, higher = more signal;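 note: score merges emission near 667 nm and signal to noise per printed spot across three slides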
[19] = target: Dickkopf-related protein 1 (Homo sapiens) (UniProt O94907); assay: DKK1 binders on small-molecule microarrays, primary screen, biochemical, small-molecule microarray, 635 nm fluorescence scan (AID 1106); conditions: DKK1 binding, higher = more signal;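 note: score merges emission near 667 nm with signal to noise over three replicate slides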
[20] = system: Inhibin beta A chain (activin A); assay: INHBA (activin A) binders on microarrays, primary screen, biochemical, small-molecule microarray, 635 nm fluorescence scan (AID 1107); conditions: small-molecule microarray binding, higher = more signal;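 note: mouse activin A protein probed at 4.33 µg/mL on printed slides; score merges bound-protein fluorescence near 667 nm with spot signal-to-noise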

Fibroblast growth factor 10 (Homo sapiens), sequence (O15520 whole entry, looked up): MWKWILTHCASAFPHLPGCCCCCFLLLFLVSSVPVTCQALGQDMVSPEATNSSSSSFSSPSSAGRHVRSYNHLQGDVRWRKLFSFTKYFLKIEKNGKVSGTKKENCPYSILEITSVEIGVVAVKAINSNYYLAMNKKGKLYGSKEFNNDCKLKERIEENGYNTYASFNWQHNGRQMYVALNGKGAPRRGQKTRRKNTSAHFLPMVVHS
Neurogenic locus notch homolog protein 3 (Homo sapiens), sequence (Q9UM47 whole entry, looked up): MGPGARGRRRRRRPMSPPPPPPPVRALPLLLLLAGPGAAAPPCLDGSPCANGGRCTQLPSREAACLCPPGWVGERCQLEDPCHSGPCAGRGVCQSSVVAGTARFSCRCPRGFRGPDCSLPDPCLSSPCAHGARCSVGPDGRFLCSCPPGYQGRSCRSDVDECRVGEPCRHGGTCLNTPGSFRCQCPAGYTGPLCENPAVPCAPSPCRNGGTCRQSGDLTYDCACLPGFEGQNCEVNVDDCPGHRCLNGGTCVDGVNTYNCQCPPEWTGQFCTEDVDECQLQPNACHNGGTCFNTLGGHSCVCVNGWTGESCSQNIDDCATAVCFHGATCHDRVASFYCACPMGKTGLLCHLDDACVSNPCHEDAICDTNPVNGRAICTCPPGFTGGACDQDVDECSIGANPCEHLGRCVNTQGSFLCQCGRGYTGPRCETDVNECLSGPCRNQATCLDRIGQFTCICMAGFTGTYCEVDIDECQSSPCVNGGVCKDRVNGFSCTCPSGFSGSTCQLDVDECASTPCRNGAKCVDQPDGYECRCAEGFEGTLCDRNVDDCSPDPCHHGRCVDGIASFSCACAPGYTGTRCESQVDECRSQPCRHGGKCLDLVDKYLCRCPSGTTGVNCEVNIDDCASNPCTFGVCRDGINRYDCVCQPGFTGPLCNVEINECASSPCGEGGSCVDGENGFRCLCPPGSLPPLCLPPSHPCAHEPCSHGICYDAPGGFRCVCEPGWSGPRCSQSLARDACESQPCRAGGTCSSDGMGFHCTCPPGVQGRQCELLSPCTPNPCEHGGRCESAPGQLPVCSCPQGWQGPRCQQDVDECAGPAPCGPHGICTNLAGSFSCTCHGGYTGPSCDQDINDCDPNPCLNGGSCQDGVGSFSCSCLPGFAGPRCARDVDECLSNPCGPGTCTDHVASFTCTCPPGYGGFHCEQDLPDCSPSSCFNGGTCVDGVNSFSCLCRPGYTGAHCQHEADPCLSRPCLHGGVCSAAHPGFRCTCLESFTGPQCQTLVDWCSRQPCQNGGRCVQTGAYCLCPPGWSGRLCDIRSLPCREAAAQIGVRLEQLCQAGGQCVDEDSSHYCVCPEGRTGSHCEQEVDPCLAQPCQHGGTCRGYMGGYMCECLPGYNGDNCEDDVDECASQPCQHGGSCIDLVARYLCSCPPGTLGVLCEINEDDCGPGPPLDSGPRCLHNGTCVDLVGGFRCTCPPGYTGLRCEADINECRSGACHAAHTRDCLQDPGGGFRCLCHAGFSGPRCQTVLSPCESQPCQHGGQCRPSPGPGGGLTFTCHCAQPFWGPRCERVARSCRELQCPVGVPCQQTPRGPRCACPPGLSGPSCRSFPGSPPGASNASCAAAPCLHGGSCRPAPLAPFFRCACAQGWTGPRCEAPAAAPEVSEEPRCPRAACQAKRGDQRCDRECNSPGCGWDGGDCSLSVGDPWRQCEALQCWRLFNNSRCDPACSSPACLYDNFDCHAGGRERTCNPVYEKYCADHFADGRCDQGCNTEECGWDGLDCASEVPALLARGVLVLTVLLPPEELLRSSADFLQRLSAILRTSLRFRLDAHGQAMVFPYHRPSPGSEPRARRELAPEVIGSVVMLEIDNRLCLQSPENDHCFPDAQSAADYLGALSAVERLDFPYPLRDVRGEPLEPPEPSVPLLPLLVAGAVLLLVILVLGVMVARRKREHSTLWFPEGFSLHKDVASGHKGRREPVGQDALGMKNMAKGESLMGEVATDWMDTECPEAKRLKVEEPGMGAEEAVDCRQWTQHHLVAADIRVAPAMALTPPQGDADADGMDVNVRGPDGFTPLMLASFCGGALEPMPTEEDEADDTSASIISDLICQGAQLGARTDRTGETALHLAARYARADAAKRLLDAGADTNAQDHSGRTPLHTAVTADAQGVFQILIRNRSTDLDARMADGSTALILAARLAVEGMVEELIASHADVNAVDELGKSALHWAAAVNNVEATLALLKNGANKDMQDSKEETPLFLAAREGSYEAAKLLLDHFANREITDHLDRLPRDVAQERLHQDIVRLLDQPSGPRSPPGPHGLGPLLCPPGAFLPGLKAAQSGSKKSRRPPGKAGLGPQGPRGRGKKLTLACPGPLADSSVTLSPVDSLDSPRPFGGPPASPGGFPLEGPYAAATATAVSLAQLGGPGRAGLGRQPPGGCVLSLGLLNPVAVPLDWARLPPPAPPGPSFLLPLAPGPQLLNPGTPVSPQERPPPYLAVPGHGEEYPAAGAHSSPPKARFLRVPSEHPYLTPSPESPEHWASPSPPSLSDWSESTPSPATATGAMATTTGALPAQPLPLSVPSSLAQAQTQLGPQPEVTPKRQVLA
Epidermal growth factor receptor (Homo sapiens), sequence (P00533 whole entry, looked up): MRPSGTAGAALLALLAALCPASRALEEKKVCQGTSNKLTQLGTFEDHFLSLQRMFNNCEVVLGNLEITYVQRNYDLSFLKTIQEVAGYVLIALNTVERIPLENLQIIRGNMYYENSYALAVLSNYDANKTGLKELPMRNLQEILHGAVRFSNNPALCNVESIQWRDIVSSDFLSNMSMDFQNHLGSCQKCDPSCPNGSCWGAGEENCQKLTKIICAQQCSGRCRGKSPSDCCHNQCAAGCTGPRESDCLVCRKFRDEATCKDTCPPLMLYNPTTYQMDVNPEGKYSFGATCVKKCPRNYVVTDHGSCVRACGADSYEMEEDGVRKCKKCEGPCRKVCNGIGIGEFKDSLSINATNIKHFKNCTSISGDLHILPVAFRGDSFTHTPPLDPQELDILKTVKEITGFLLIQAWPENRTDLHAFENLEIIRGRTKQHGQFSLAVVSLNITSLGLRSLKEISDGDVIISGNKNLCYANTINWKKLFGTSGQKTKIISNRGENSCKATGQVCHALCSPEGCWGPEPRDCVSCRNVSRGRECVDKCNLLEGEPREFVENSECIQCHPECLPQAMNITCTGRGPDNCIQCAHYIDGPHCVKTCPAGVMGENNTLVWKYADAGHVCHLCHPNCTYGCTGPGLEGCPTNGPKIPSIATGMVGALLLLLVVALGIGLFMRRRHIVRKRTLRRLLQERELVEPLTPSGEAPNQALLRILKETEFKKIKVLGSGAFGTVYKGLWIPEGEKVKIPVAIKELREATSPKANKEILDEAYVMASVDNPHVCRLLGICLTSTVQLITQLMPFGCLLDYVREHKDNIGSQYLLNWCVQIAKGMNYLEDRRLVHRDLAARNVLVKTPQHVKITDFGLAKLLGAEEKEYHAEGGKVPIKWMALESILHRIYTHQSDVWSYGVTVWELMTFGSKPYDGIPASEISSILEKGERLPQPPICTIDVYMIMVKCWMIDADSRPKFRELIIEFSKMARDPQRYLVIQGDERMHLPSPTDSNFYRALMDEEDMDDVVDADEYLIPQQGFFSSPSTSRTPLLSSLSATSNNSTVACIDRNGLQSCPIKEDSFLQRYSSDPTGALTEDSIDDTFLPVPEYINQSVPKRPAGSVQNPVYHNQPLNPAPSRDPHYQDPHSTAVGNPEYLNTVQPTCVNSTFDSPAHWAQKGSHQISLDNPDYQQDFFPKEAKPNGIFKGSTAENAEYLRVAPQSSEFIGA
Dickkopf-related protein 1 (Homo sapiens), sequence (O94907 whole entry, looked up): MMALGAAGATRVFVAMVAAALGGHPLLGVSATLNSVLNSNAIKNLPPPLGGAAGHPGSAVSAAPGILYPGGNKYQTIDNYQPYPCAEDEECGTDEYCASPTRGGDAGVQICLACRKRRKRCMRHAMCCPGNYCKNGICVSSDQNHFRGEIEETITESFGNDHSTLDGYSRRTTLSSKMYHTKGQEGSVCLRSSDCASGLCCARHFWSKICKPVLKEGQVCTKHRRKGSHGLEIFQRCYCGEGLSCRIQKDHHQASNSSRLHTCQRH
Follistatin-related protein 3 (Homo sapiens), sequence (O95633 whole entry, looked up): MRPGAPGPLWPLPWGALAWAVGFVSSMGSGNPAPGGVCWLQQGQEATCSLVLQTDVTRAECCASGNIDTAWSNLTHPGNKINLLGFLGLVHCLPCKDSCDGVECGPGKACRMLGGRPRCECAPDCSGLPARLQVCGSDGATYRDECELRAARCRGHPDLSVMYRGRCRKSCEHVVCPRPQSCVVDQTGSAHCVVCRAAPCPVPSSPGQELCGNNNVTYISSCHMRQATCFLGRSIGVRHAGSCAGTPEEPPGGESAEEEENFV
Torsin-1A-interacting protein 2 (Homo sapiens), sequence (Q8NFQ8 whole entry, looked up): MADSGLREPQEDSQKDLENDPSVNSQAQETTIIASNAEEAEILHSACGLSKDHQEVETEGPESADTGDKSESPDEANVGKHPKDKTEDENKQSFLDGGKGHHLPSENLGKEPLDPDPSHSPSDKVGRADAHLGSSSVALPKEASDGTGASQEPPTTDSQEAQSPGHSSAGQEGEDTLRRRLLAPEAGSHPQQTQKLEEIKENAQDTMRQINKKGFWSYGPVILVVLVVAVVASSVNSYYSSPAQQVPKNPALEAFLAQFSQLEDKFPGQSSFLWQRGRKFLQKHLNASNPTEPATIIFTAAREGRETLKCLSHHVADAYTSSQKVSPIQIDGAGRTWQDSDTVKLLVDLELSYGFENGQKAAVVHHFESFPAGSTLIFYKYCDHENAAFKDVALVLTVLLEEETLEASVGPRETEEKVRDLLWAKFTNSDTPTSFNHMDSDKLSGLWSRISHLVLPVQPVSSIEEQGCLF

SMILES | composite z-score [1] | z-score [2] | z-score [3] | z-score [4] | composite z-score [5] | z-score [6] | composite z-score [7] | composite z-score [8] | composite z-score [9] | composite z-score [10] | composite z-score [11] | composite z-score [12] | composite z-score [13] | z-score [14] | composite z-score [15] | composite z-score [16] | composite z-score [17] | composite z-score [18] | composite z-score [19] | composite z-score [20]
COC(=O)c1c2oc(c1C(=O)OC)C(=O)N(C)Cc1cn(nn1)C[C@H](Cc1ccccc1)NC(=O)N[C@H](CO)CC2 | -0.929 | 1.23 (inactive) | 0.914 (inactive) | 0.556 (inactive) | -0.609 | -0.666 (inactive) | -0.174 | -0.244 | 0.15 | -0.154 | -0.595 | -0.349 | -0.264 | 0.322 (inactive) | -0.591 | -0.94 | -0.694 | -0.269 | -0.316 | -0.0248
CCCC[C@@H]1C[C@H]1[C@@H](NC(=O)Cc1ccccc1)c1ccc(-c2ccccc2)cc1 | 0.0706 | 0.341 (inactive) | 0.373 (inactive) | -0.116 (inactive) | 2.94 | -0.255 (inactive) | -0.0204 | -0.219 | 0.0419 | -0.125 | -0.146 | -0.0423 | 0.712 | -1.26 (inactive) | 0.0191 | 0.117 | 0.172 | 0.135 | -0.46 | 0.685
COC(=O)c1c(CC[C@@H](CO)NC(=O)N[C@H](Cn2cc(C3(O)CCCCC3)nn2)C(C)C)oc(C(C)=O)c1C(=O)OC | 1.57 | -0.325 (inactive) | -2.39 (inactive) | 0.0762 (inactive) | 1.12 | 1.66 (inactive) | -0.0437 | 1.86 | 1.08 | 0.0274 | 0.997 | -0.0398 | -0.446 | -1.66 (inactive) | 1.07 | 0.859 | 0.557 | 1.1 | 0.788 | 0.368
O=C(NCCCCCNC(=O)/C(Cc1ccccc1)=N/O)OCc1ccccc1 | -0.276 | -1.72 (inactive) | -1.43 (inactive) | -1.89 (inactive) | -0.625 | 2.16 (inactive) | -0.17 | 0.164 | 0.253 | -0.127 | -0.263 | -0.314 | -0.603 | -1.54 (inactive) | 0.0434 | -0.201 | 0.445 | 0.206 | 0.229 | -0.182
O=C1OCCC=C[C@H]2OC34C=CCN(Cn5nnc6ccccc65)C(=O)[C@H]3N(CCCCCCO)C(=O)[C@@H]4C12 (stereo not given in full) | -0.0465 | 0.298 (inactive) | 0.577 (inactive) | 0.194 (inactive) | 0.529 | -0.369 (inactive) | -0.0741 | -1.09 | -0.36 | -0.354 | 1.8 | -0.0278 | 0.337 | 0.415 (inactive) | -0.893 | -0.357 | -1.23 | -0.822 | -1.03 | -0.157
Cc1ccc(S[C@]2(C(=O)O)CC(=O)N(Cc3cc(C(F)(F)F)cc(C(F)(F)F)c3)[C@@H]2c2ccc(CO)cc2)cc1 | -0.224 | 0.952 (inactive) | -0.539 (inactive) | -0.0248 (inactive) | 1.53 | -1.17 (inactive) | -0.142 | -1.6 | -2.63 | -0.373 | 1.2 | 0.326 | 1.14 | -0.262 (inactive) | -1.65 | -1.03 | -1.89 | -1.92 | -2.26 | -0.131
COC(=O)C(CC#Cc1ccc2c(c1)[C@]1(C(=O)N2)[C@H](c2ccccc2OCCO)N2[C@H](c3ccccc3)[C@H](c3ccccc3)OC(=O)[C@H]2[C@@H]1C(=O)NC[C@H](O)c1ccccc1)C(=O)OC | 1.54 | 2.51 (inactive) | 1.32 (inactive) | 4.78 (inactive) | 3.25 | 0.282 (inactive) | -0.324 | 1.1 | 1.04 | -0.147 | 1.65 | -0.378 | 0.702 | -0.267 (inactive) | 0.928 | 1.26 | 0.361 | 0.682 | 0.521 | 0.897
N#Cc1ccc(C(O)C2C=CC3C(=O)N(c4ccccc4)C(=O)C3N2Nc2ccccc2)cc1 (stereo not given) | 0.0016 | 0.953 (inactive) | -0.145 (inactive) | -0.248 (inactive) | 2.62 | 0.445 (inactive) | 0.443 | -0.383 | 0.744 | 0.104 | 0.592 | 0.759 | 1 | -1.04 (inactive) | 0.913 | -0.0985 | 0.107 | 0.391 | -0.352 | 0.877
C=C(COC)C(=O)CC[C@@H](OC(=O)c1cccnc1)c1ccc(OCCO)cc1 | 1.2 | -10.9 (active) | -20.4 (active) | -3.62 (inactive) | 0.204 | -0.653 (inactive) | 0.0047 | 0.992 | 0.431 | 0.167 | 0.872 | 0.131 | 0.423 | -0.853 (inactive) | 1.55 | 0.328 | 0.338 | 0.847 | 0.922 | 1.26
CN(C)c1ccc(C(O)C2C=CC3C(=O)N(c4ccccc4)C(=O)C3N2Nc2ccc([N+](=O)[O-])cc2)cc1 (stereo not given) | 1.44 | 0.0475 (inactive) | -1.3 (inactive) | 2.39 (inactive) | 2.98 | -0.564 (inactive) | 0.401 | 0.037 | 1.13 | -0.0234 | 1.53 | 0.604 | 1.16 | -0.0025 (inactive) | 0.704 | 1.29 | 0.332 | 0.974 | -0.204 | 1.4
